# In the library only some 3.3% were active in any assay of this set; here they are far more common.
# PRMT1 FP inh: PRMT1 (human) inhibition, primary screen | 370,000 tested, 1.3% active | inhibition, % at 2.79 µM | Q99873 | recombinant PRMT1, activity-based probe fluorescence polarization | AID 652257;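 active means inhibition above about 21% made by adding two undisclosed values, limit read from the data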
# TLR4 MyD88 comp: blocks binding of human TLR4 to MyD88 | 200,000 tested, 0.18% active | HeLa CL3-4 TLR4/MyD88 BLA complementation, FRET ratio | inhibition, % at 8.4 µM | AID 861 | O00206+Q99836; in the data active means inhibition above about 25%;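 further: 0% = vehicle and 100% = reference inhibitor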
# TLR9-MyD88 inh: inhibitors of human TLR9-MyD88 binding; 340,000 tested, 0.21% active; AID 504734; inhibition, % at 4.98 µM; Q9NR96+Q99836; CHO BLA complementation TLR9-MyD88, CCF4 FRET ratio;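 active means inhibition above the mean over all tested compounds plus 3 SD, cut at about 21% in these data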;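 further: 0% = DMSO only wells and 100% = clavulanate BLA inhibitor control wells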
# NOD2-RIPK2 inh: inhibitors of human NOD2-RIPK2 interaction; CHO BLA complementation NOD2-RIPK2, CCF4 ratio; inhibition, % at 4.98 µM; 360,000 tested, 0.38% active; in the data active means inhibition above about 21%;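 further: 0% = vehicle only and 100% = reference blocker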
# Target sequence (O43353 whole entry, looked up): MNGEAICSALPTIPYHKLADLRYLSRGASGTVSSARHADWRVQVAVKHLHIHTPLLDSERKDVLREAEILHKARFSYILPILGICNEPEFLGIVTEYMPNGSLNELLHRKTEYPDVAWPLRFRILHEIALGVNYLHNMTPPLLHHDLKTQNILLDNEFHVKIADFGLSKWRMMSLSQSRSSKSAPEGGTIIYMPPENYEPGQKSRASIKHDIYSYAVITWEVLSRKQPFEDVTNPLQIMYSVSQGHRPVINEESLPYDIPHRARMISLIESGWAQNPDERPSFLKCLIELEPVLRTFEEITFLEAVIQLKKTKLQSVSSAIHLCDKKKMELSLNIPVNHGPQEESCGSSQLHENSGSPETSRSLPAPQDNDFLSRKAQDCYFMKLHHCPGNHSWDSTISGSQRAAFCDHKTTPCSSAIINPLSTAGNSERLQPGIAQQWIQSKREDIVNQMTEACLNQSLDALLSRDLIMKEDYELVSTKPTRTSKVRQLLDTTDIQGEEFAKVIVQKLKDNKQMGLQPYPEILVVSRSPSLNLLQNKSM
# ABHD5-PLIN5 inh: blocks binding of human ABHD5 to perilipin-5. Q00G26+Q8WTS1. Split G. princeps luciferase complementation, luminescence, 4 h. inhibition, % at 4 µM. 360,000 tested, 0.78% active. AID 602281;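 active means inhibition above the mean inhibition across every tested compound plus 3 SD, cut at about 22% in these data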;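 further: 0% = DMSO only wells and the 100% control is not disclosed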
# rCAG RNA binder: molecules binding r(CAG) RNA repeats | AID 651821 | inhibition, % at 3 µM | r(CAG) RNA repeat, TO-PRO-1 dye displacement fluorescence | 370,000 tested, 1.3% active;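 active means inhibition above the plate cutoff, the mean of all test compounds on that plate plus 3 SD, cut at about 35% in these data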;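 further: 0% = DMSO alone and 100% = 100 µM mitoxantrone as full dye displacement; higher means more dye released from RNA so lower well fluorescence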
# ABHD5 PLIN5 conf: confirmation of human ABHD5-PLIN5 interaction inhibitors; shares compounds with ABHD5-PLIN5 inh; biochemical ABHD5-PLIN5 interaction, luminescence; inhibition, % at 4 µM; 2,200 tested, 67% active; in the data active means inhibition above about 23%;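 further: 0% = DMSO vehicle wells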
# HNF4 counter: active in HNF4 split-luciferase counter-screen for ABHD5-PLIN5 inhibitors | shares compounds with ABHD5-PLIN5 inh | HNF4 dimerization, luminescence, biochemical | inhibition, % at 4 µM | 2,200 tested, 77% active | AID 651674;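 active means mean inhibition across replicate wells exceeding the computed hit threshold, cut at about 13% in these data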;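 further: light from luciferase halves that rejoin when HNF4 fusion proteins dimerize; 0% = DMSO only wells and the 100% control is not given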
# NOD2 RIPK2 conf: confirmation of human NOD2-RIPK2 interaction inhibitors; shares compounds with NOD2-RIPK2 inh; CHO cells, NOD2-RIPK2 BLA complementation, CCF4 FRET; inhibition, % at 4.98 µM; 1,200 tested, 70% active;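 active means mean inhibition across replicates above a set limit taken from the earlier primary screen, cut at about 21% in these data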;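 further: 0% = DMSO-only wells and the high end = clavulanate BLA-blocked wells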
# BLA counter: NOD2-RIPK2 counterscreen BLA reporter activity; 1,200 tested, 57% active; inhibition, % at 4.98 µM; AID 624371; CHO BLA reporter, CCF4 FRET ratio; shares compounds with NOD2-RIPK2 inh;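 active means mean inhibition above the low-control mean inhibition plus three low-control SD, cut at about 11% in these data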;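 further: 0% = DMSO only wells and 100% = clavulanate high control wells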
# rCAG bind conf: r(CAG) RNA repeat binding, confirmation | shares compounds with rCAG RNA binder | TO-PRO-1 dye displacement fluorescence | inhibition, % at 3 µM | 4,300 tested, 70% active | AID 652065;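 active means inhibition above a per-plate cutoff, the mean inhibition of sample wells plus 3 SD, cut at about 35% in these data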;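 further: loss of TO-PRO-1 fluorescence as compound displaces dye from 1x1 AA loop RNA; 0% = DMSO only wells and 100% = 100 µM mitoxantrone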
# DNA CAG counter: counter-screen for rCAG RNA binders: DNA CAG dye complex inhibitors; shares compounds with rCAG RNA binder; d(CAG) DNA oligo TO-PRO-1 dye displacement, fluorescence; inhibition, % at 3 µM; 4,300 tested, 94% active;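 active means inhibition above its plate's cutoff, the mean test-well inhibition plus 3 SD, cut at about 4.8% in these data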;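 further: 0% = DNA dye mix with DMSO and 100% = 100 µM mitoxantrone; hits displace the dye from DNA and so lower well fluorescence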
# PRMT1 inh conf: PRMT1 (human) inhibition, FP confirmation | 3,300 tested, 42% active | shares compounds with PRMT1 FP inh | recombinant His-PRMT1, activity-based probe fluorescence polarization | inhibition, % at 2.79 µM;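 active means mean inhibition across replicates above the hit cutoff derived for the earlier primary screen, cut at about 22% in these data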
# The depositor's hits bear a star; . = no result given.
SMILES,PRMT1 FP inh,TLR4 MyD88 comp,TLR9-MyD88 inh,NOD2-RIPK2 inh,ABHD5-PLIN5 inh,rCAG RNA binder,ABHD5 PLIN5 conf,HNF4 counter,PRMT1 inh conf,others
CCC1CN2CCc3cc(OC)c(OC)cc3C2CC1CC1NCCc2c1[nH]c1ccc(O)cc21 (centres undefined),3,.,-6,29*,-4,5,.,.,.,NOD2 RIPK2 conf=27*;BLA counter=0
CN1CCN(c2ccc(N)cc2Cl)CC1,-2,-14,.,-4,8,0,.,.,.,
COP(=O)(OC)C(C)NC(=O)OCc1ccccc1 (centres undefined),0,.,.,.,.,.,.,.,.,
CC1CCOC(=O)C=CC=CC(=O)OC2CC3OC4C5OC5(C)C(O)CC4(COC(=O)C1O)C2(C)C31CO1 (centres undefined),5,.,-4,28*,1,0,.,.,.,NOD2 RIPK2 conf=21*;BLA counter=-5
C=C1C(=O)OC2C1CCC(C)C1(O)C=CC(=O)C21C (centres undefined),3,.,-12,3,3,6,.,.,.,
Cc1cccc(N2C(=O)NC(=O)/C(=C\C=C\c3ccco3)C2=O)c1,36*,.,3,-12,24*,27,93*,70*,1,
CC(=O)OC1CC2OC3C=C(C)CCC3(C)C1(C)C21CO1 (centres undefined),-3,.,.,25*,-7,-1,.,.,.,NOD2 RIPK2 conf=27*;BLA counter=0
c1ccc(-c2nc3ccccc3nc2-c2ccc(CN3CCC(n4nnc5ccccc54)CC3)cc2)cc1,-2,.,.,.,.,9,.,.,.,
COC(=O)C1=C(c2ccc(Cl)c(C(F)(F)F)c2)C[C@@H]2CC[C@H]1N2C(=O)NCc1ccco1,1,.,6,0,-4,-3,.,.,.,
N#CCC[C@@H]1CC[C@]2(CCCN(Cc3ccccn3)C2)O1,4,.,.,.,.,-1,.,.,.,
C[n+]1c2ccccc2nc2ccc(NCCO)cc21,11,.,-11,1,9,3,.,.,.,
O=C1NC(=O)N(c2ccccc2F)C(=O)/C1=C/c1ccc(Oc2ccc([N+](=O)[O-])cn2)cc1,1,17,4,-12,24*,4,69*,47*,.,
[Cl][Pt+2][Cl].[NH-]C1CCCCC1[NH-] (centres undefined),47*,.,-8,0,36*,1,60*,55*,8,
O=C1NC(=O)N(Cc2ccccc2)C(=O)/C1=C\C=C\c1ccco1,36*,16,7,-1,28*,55*,97*,64*,1,rCAG bind conf=15;DNA CAG counter=6.5*
CCOc1ccc(-n2c(O)c(/C=C3\C=Nc4ccccc43)c(=O)[nH]c2=O)cc1,12,.,1,1,29*,19,14,38*,.,
O=P(Nc1ccccc1)(Nc1ccccc1)Oc1ccccc1,-1,-8,-1,3,-4,2,.,.,.,
CN(C)CC(C(=O)Cc1ccccc1)c1ccccc1 (centres undefined),12,.,-19,57*,37*,0,16,92*,.,NOD2 RIPK2 conf=11;BLA counter=-6
CC(C)c1ccc(C(c2c(O)c3ccccc3oc2=O)c2c(O)c3ccccc3oc2=O)cc1,1,.,9,5,-9,94*,.,.,.,rCAG bind conf=95*;DNA CAG counter=82*
CCN1/C(=C/C=C/C2=[N+](CC)c3ccccc3C2(C)C)C(C)(C)c2ccccc21,156*,.,-18,9,52*,-76,28*,37*,131*,
COc1cc(C=C2C(=O)NC(=O)NC2=O)ccc1OS(=O)(=O)c1ccccc1[N+](=O)[O-],13,.,6,-15,21,3,.,.,.,
CC1=CC2OC3CC4OC(=O)C=CC=CC(=O)OCCC(C)C(O)C(=O)OCC2(CC1)C4(C)C31CO1 (centres undefined),4,.,5,23*,-1,5,.,.,.,NOD2 RIPK2 conf=17;BLA counter=-4
CCOC(=O)CC[C@@H]1CC[C@]2(CCCN(Cc3cccnc3)C2)O1,1,.,.,.,.,1,.,.,.,
CCOC(=O)[C@]12Cc3cc(N(C)C)ccc3[C@H]1N(Cc1ccccc1)C(=O)c1ccccc12,2,.,8,23*,-12,4,.,.,.,NOD2 RIPK2 conf=3;BLA counter=3
CC(NC(=O)OCc1ccccc1)[P+](=O)O (centres undefined),-2,.,.,.,.,2,.,.,.,
CN1C(=O)C(=Cc2cn(CC#N)c3ccccc23)C(=O)N(C)C1=O,32*,.,13,3,29*,6,23*,21*,11,
SMILES,PRMT1 FP inh,TLR4 MyD88 comp,TLR9-MyD88 inh,NOD2-RIPK2 inh,ABHD5-PLIN5 inh,rCAG RNA binder,ABHD5 PLIN5 conf,HNF4 counter,PRMT1 inh conf,others
O=C1NC(=O)N(Cc2ccco2)C(=O)/C1=C/C=C/c1ccco1,61*,.,3,4,46*,50*,98*,80*,13,rCAG bind conf=32;DNA CAG counter=14*
CN1C(=O)/C(=C/C=C/c2ccco2)C(=O)NC1=S,40*,.,1,-2,26*,35*,74*,49*,57*,rCAG bind conf=23;DNA CAG counter=7.8*
COc1ccc(/C=C2/C(=O)NC(=O)N(Cc3ccco3)C2=O)cc1,.,-5,.,.,.,.,.,.,.,
Cc1ccc(-c2cc(-c3ccc(C)cc3)[n+](-c3ccc(C(=O)O)cc3)c(-c3ccc(C)cc3)c2)cc1,0,.,-7,2,6,-9,.,.,.,
Cc1nc(C)c(C(=O)NN=Cc2ccc(N(CCCl)CCCl)cc2)s1,-2,.,-3,-4,-3,5,.,.,.,
CCN(CC)S(=O)(=O)c1ccc(N=Cc2c(O)n(-c3ccccc3)c(=O)[nH]c2=O)cc1,6,2,-4,-10,9,1,.,.,.,
Cc1ccc(S(=O)(=O)Oc2ccccc2C=C2C(=O)N(C)C(=O)N(C)C2=O)cc1,30*,.,-6,0,35*,1,71*,72*,-1,
CC(C)S(=O)(=O)N1Cc2ccc(Br)cc2-n2nncc2C1,-1,.,.,.,.,1,.,.,.,
O=c1c2ccccc2nc(-c2ccccc2)n1-c1ccccc1,-2,.,0,-2,4,-3,.,.,.,

# High-throughput results deposited in PubChem BioAssay by The Scripps Research Institute Molecular Screening Center.
